{
  "source": "paper PMC4552634",
  "about": "“A New Set of Chemical Starting Points with Plasmodium falciparum Transmission-Blocking Potential for Antimalarial Drug Discovery” (PLoS ONE, 2015)",
  "note": "Among all 13,000 compounds or so, about 3,200 (25%) showed an effect of 50% or more. This is one part of the list.",
  "data": [
    {"tested_on": "P. falciparum stage V gametocytes", "parameters": "BacTiter-Glo ATP luminescence viability of purified stage V gametocytes in 384-well plates, per cent inhibition versus DMSO", "details": "48 h, 5 µM; inhibitor", "units": {"% Inhibition": "%"}, "values": [
      {"compound": "CS(=O)(=O)Nc1cccc(-c2cnc3[nH]cc(-c4cccc(CN)c4)c3c2)c1", "note": "[TCMDC-136219]", "% Inhibition": 26.05},
      {"compound": "COc1ccc2ncc(F)c(CCN3CC(O)C(CNCc4ccccc4)C3)c2n1", "note": "(stereo not drawn) [TCMDC-136498]", "% Inhibition": 50.66},
      {"compound": "COCCNCc1ccc(-c2ccccc2CNC2CCN(Cc3ccccc3)CC2)cc1", "note": "[TCMDC-140471]", "% Inhibition": 43.38},
      {"compound": "CNC(=O)CC(=O)NCCc1ccc(Cl)cc1", "note": "[TCMDC-131647]", "% Inhibition": -3.705},
      {"compound": "COCc1cc(C)nc2sc(C(=O)Nc3cc(C(C)(C)C)ccc3O)c(N)c12", "note": "[TCMDC-125131]", "% Inhibition": 1.168},
      {"compound": "O=c1cc(N2CCCNCC2)c(Cl)nn1Cc1ccc(NS(=O)(=O)c2ccc(Oc3ccccc3)cc2)cc1", "note": "[TCMDC-141692]", "% Inhibition": 2.781},
      {"compound": "CCOc1ccc(-c2nonc2NC(=O)c2cccc(Cl)c2)cc1OCC", "note": "[TCMDC-125200]", "% Inhibition": 91.59},
      {"compound": "COc1ccc2c(NN=Cc3ccncc3)ccnc2c1", "note": "[TCMDC-142030]", "% Inhibition": -7.897},
      {"compound": "O=C(c1ccc([N+](=O)[O-])o1)N1CCN(c2nc3c(F)cc(F)cc3s2)CC1", "note": "[TCMDC-125149]", "% Inhibition": 102.2},
      {"compound": "Cc1cc(C(=O)NC2CCN(Cc3ccccc3)CC2)ccc1-c1nc2ccc(C(F)(F)F)cc2[nH]1", "note": "[TCMDC-140120]", "% Inhibition": -4.747},
      {"compound": "CC(C)CNC(=O)c1cncc(-c2ccc(CNC3Cc4ccccc4C3)cc2)c1", "note": "[TCMDC-134241]", "% Inhibition": -1.576},
      {"compound": "c1ccc(CCNCc2ccc(-c3ccc(CNC4CCN(Cc5ccccc5)CC4)cc3)nc2)cc1", "note": "[TCMDC-141649]", "% Inhibition": 82.96},
      {"compound": "COc1ccc(CNc2nc(NCc3ccc(C(F)(F)F)cc3)c3cc(OC)c(OC)cc3n2)cc1OC", "note": "[TCMDC-132016]", "% Inhibition": 104.7},
      {"compound": "CC(C)N(CCOc1ccc2c(c1)N(C(=O)Nc1cc(Br)cc(C(F)(F)F)c1)CC2)C(C)C", "note": "[TCMDC-140250]", "% Inhibition": -0.9347},
      {"compound": "CCCCCCCN(Cc1ccc(OC(C)(C)C(=O)OCC)cc1)C(=O)Nc1ccc(Cl)cc1OCC", "note": "[TCMDC-131919]", "% Inhibition": 74.71},
      {"compound": "Cc1ccc(-n2cc(CNCC3CCN(CCO)CC3)c(-c3ccc(F)cc3)n2)cc1", "note": "[TCMDC-124689]", "% Inhibition": 28.13},
      {"compound": "CC(C)(CNC(=O)[C@@H]1CCCN(CCOc2ccc(Cl)cc2)C1)c1nc(-c2ccc(Cl)c(O)c2)c(-c2ccncc2)[nH]1", "note": "[TCMDC-141125]", "% Inhibition": 7.649},
      {"compound": "COc1cc2cc(-c3nc4ccccc4[nH]3)c(N)nc2cc1OC", "note": "[TCMDC-125600]", "% Inhibition": 19.66},
      {"compound": "CN1CCC(NCc2cccc(-c3ccc(S(=O)(=O)NCc4ccccc4)c(F)c3)c2)CC1", "note": "[TCMDC-132219]", "% Inhibition": 107.3},
      {"compound": "COc1ccc(Nc2nc(NC3CCCC3)cc(-c3ccc(OC)cc3)n2)cc1", "note": "[TCMDC-133468]", "% Inhibition": -75.14},
      {"compound": "Cc1cccc2nc(-c3ccc(-c4ccc(CN5CCN(C6CCN(C)CC6)CC5)cc4)s3)[nH]c12", "note": "[TCMDC-133866]", "% Inhibition": 107},
      {"compound": "NC1=NC(c2ccccc2)(c2ccccn2)C(=O)N1CCCc1ccccc1", "note": "(stereo not drawn) [TCMDC-136603]", "% Inhibition": 9.29},
      {"compound": "N#Cc1cccc(C(=O)Nc2cccc(-c3ccc(C(=O)Nc4cccnc4)cc3)c2)c1", "note": "[TCMDC-133695]", "% Inhibition": -12.11},
      {"compound": "Cc1cc(Cl)c(S(=O)(=O)N(C)c2ccccc2)cc1OCC(=O)NC1CCCCC1", "note": "[TCMDC-124368]", "% Inhibition": -27.39},
      {"compound": "CCc1c(C(=O)NC2CCC(N3CCC(c4ccccc4C)CC3)CC2)[nH]c2ccc(OC)cc12", "note": "(stereo not drawn) [TCMDC-133531]", "% Inhibition": -38.07},
      {"compound": "COc1cccc2c(O)c(CNC3CCCCC3)ccc12", "note": "[TCMDC-137595]", "% Inhibition": 11.64},
      {"compound": "Nc1cccc(CNCc2ccc(-c3cccc(-c4nc5ccc(C(F)(F)F)cc5[nH]4)c3)cc2)c1", "note": "[TCMDC-132929]", "% Inhibition": -69.76},
      {"compound": "NC(=NCc1ccccc1)Nc1cccc(Cc2ccccc2)n1", "note": "[TCMDC-138951]", "% Inhibition": 107.9},
      {"compound": "O=C(Nc1ccc(OC2CCN(Cc3ccc(F)cc3)CC2)c(Cl)c1)c1ccc(F)cc1", "note": "[TCMDC-133752]", "% Inhibition": 7.555},
      {"compound": "Cn1nc(-c2cccc(CN[C@@H]3CCc4ccc(O)cc43)c2)c2cnc(NCCCN3CCCC3)nc21", "note": "[TCMDC-135035]", "% Inhibition": 59.7},
      {"compound": "COc1ccc2nccc([C@@H](O)CN3CCC(NCc4cc5cccc(O)c5c(=O)[nH]4)CC3)c2c1", "note": "[TCMDC-141223]", "% Inhibition": 13.37},
      {"compound": "CCS[C@@H]1O[C@H](COC(=O)c2ccccc2)[C@H](OC(=O)c2ccccc2)[C@H](OC(=O)c2ccccc2)[C@H]1OC(=O)c1ccccc1", "note": "[TCMDC-137162]", "% Inhibition": 42.17},
      {"compound": "O=C(Nc1cccc(C(F)(F)F)c1)c1cccc(S(=O)(=O)NCC2CCCN2CC2CCCCC2)c1", "note": "(stereo not drawn) [TCMDC-133687]", "% Inhibition": -58.72},
      {"compound": "CS(=O)(=O)CCNCc1cccc(-c2cc3c(Nc4ccc(OCc5cccc(F)c5)c(Cl)c4)ncnc3s2)c1", "note": "[TCMDC-134654]", "% Inhibition": -64.99},
      {"compound": "COc1ccc2nccc([C@@H](O)CN3CCC(NCc4cc5ccccc5o4)CC3)c2c1", "note": "[TCMDC-140521]", "% Inhibition": 12.09},
      {"compound": "COc1ccc(C(=O)N[C@@H](CC(C)C)C(=O)N[C@H](/C=N/NC(=O)c2ccccc2)CCc2ccccc2)cc1OCCN1CCOCC1", "note": "[TCMDC-135529]", "% Inhibition": -24.16},
      {"compound": "COc1ccc(-c2ccc3c(-c4ccc(F)cc4)cnc(N)c3c2)cn1", "note": "[TCMDC-134503]", "% Inhibition": 16.03},
      {"compound": "COc1ccc(CCCCN2C(=O)C(c3ccccc3)(c3ccccc3)N=C2N)cc1", "note": "[TCMDC-136522]", "% Inhibition": -62.46},
      {"compound": "O=C(Nc1ccc(S(=O)(=O)N2CCCCC2)cc1)c1cc(-c2ccccc2O)n[nH]1", "note": "[TCMDC-124310]", "% Inhibition": -14.76}
    ]}
  ]
}
